Rows were chosen to be rich in hits. Some 11% of all compounds tested hit in one or more screens of this group.
L3MBTL1 inh = inhibitors of human L3MBTL1 | Q9Y468 | AlphaScreen L3MBTL1–H3K9me1 peptide binding | Potency, µM (top dose mostly 57.1 µM), inactives show at the highest dose activity, negative = inhibition, usual class: inhibitors | 0.66% of 230,000 active | AID 485360; further: on the % scale 0 is the no-effect control and ±100 the full control effect; nearly all actives have a fitted effect of over 60% in size
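AlphaScreen assay: L3MBTL1 (50 nM final) was preincubated 30 min at room temperature with biotinylated H3(1-15)K9me1 peptide (75 nM final), then 30 min with library compounds; streptavidin donor and nickel chelate acceptor beads (10 ug/mL final) added, 30 min dark.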
G9a inh = inhibitors of human histone lysine methyltransferase G9a; AID 504332; 8.8% of 350,000 active; G9a H3K9 monomethylation, AlphaScreen, 2 h; Q96KQ7; Potency, µM (doses to about 102 µM), without a hit: top-dose activity, negative = inhibition, usual class: inhibitors; further: on the % scale 0 is the no-effect control and ±100 the full control effect; nearly all actives have a fitted effect of over 75% in size
Target sequence (Q96KQ7 913-1193 limits assumed): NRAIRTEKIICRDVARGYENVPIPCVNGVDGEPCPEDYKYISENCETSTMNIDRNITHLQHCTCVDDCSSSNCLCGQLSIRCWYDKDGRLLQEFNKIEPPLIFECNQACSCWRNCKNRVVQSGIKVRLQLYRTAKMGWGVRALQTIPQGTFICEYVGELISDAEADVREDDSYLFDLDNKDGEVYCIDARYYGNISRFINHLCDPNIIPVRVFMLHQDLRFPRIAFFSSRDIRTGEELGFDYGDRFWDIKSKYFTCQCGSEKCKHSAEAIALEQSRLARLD
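Step 1: enzyme (final 20 nM) with compound, 15 min RT. Step 2: substrate peptide 500 nM and SAM 20 uM, 2 h RT. Step 3: anti-H3K9me1 antibody and AlphaScreen beads, 10 min, then plate read.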
BAZ2B inh = blocks human BAZ2B; Q9UIF8; AlphaScreen BAZ2B-H3K14Ac peptide displacement; Potency, µM (doses to about 114 µM), without a hit: at the highest dose activity change, negative = inhibition, usual class: inhibitors; 4.4% of 360,000 active; further: on the % scale 0 is the no-effect control and ±100 the full control effect; nearly all actives have a fitted effect of over 60% in size
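AlphaScreen luminescence quantifies BAZ2B engagement of H3K14Ac peptide; the protein and biotinylated peptide are both at 50 nM final, buffer PBS pH 7.4 with 0.01% Tween-20, all steps at room temperature.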
HP1b binding inh = HP1-beta chromodomain-methylated histone interaction inhibition; AlphaScreen HP1-beta / biotin-H3K9me3 peptide binding; Potency, µM (top dose mostly 114 µM), without a hit: top-dose activity change, negative = inhibition, actives largely listed as inhibitors; 0.56% of 390,000 active; AID 540317; further: nearly all actives have a fitted effect of over 70% in size
Target sequence (P83916 whole entry, looked up): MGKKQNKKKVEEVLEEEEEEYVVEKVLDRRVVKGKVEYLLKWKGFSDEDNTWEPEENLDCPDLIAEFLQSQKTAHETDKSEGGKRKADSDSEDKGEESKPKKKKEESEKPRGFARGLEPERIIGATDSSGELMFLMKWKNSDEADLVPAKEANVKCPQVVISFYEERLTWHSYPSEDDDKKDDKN
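Compound inhibition of the preformed complex between 50 nM HP1-beta and 50 nM biotinylated H3K9me3 peptide was read by AlphaScreen. Buffer was PBS pH 7.4 with 0.01% Tween-20. Incubations ran 30 min at room temperature, with 10 ug/mL donor/acceptor beads.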
JMJD2A Tudor inh = inhibitors of human JMJD2A Tudor domain. AlphaScreen JMJD2A-Tudor / H3K4me3 peptide binding. O75164. Potency, µM (doses to about 114 µM), without a hit: at the top dose activity change, negative = inhibition, hits mostly inhibitors. 4.4% of 390,000 active; further: on the % scale 0 is the no-effect control and ±100 the full control effect; nearly all actives have a fitted effect of over 50% in size
* hit, by the source's call; ? = inconclusive; . = not tested or not shown; [ ] = another dose, or the depositor's remark. The call rests on the fitted dose curve; in most records, active means well fitted inhibition curve with a large enough effect; inconclusive means small, poorly fitted or top-dose-only effect; inactive means no such curve, though single readings can be large or run the other way. Potency means the concentration at half of the fitted maximal effect.

SMILES	L3MBTL1 inh	G9a inh	BAZ2B inh	HP1b binding inh	JMJD2A Tudor inh
CCN(CC)C(=O)c1sc2nc(-c3ccncc3)[nH]c(=O)c2c1C	12%	26%[59 µM]	-2%	38%	-5%
COc1cccc(OC)c1C(=O)Nc1sc2c(c1C(N)=O)CCN(Cc1ccccc1)C2	0%	79µM*	-32%	16%	-31%
O=C1NC(=S)N/C1=C\c1ccccc1OCc1ccc(C(=O)O)cc1	5%	.	-1%	-8%	79µM*
Cc1cccc(Cl)c1NNC(=O)Nc1c([N+](=O)[O-])c(C)nn1C	.	16µM*	-13%	0%	-19%
COc1cccc(-c2ccc3c(N)c(C(=O)NCc4ccc(Cl)cc4)sc3n2)c1	.	27%[59 µM]	10%	39%	13%
CC(C)(C)NCc1cc(Br)ccc1OCc1cccs1	-6%	18µM*	-1%	6%	-19%
CCNc1ccccc(C(=O)/C=C/c2ccc3c(c2)OCO3)c1=O	.	5µM*	45µM*	?	56µM*
COc1ccc(C(=O)N/N=C/C(=O)c2ccccc2)cc1	.	27%	-9%	33%	-18%
COc1cccc(-c2nn3c(-c4ccco4)nnc3s2)c1	-8%	45µM*	6%	25%	-19%
COc1ccc(-n2cnc3cc(NCc4cccs4)ccc32)cc1	?	?	18µM*	40µM*	-15%[11.4 µM]
CCc1ccc(CN2CCc3nc(N4CCN(CC)CC4)ncc3C2)cc1	.	?	56µM*	11%	?
O=C(COC(=O)C1CCCCC1)Nc1ccc(N2CCCCC2)cc1	-28%	11µM*	?	?	?
CC(C)Oc1ccc(CNC(=O)c2cc3ccccn3n2)cc1	.	-8%[59 µM]	-10%	20%	-9%
COc1ccc(C(=O)C2CCCN(C(=O)c3noc4c3CCCC4)C2)cc1F (configuration not stated)	-4%	-25%	-2%	55%	-3%
O=C(CN1c2cccc3cccc(c23)S1(=O)=O)Nc1ccccc1	-13%	12%	.	21%	-7%
O=c1c2c3c(sc2n(Cc2ccc(F)cc2Cl)c(=O)n1-c1ccc(Cl)cc1)CCC3	.	27%[59 µM]	-2%	65%	-20%
Cc1cc(C)c2nc(NNC(=O)c3ccc(S(=O)(=O)N4CCc5ccccc5C4)cc3)sc2c1	?	40µM*	?	-4%	?
CCOC(=O)C1=C(O)C(=O)NC(c2ccccc2)=C(OCC)C1	-7%	45µM*	-37%	17%	-20%
CCN1CCN(c2ccc(NC(=O)c3cccc(F)c3)cc2Cl)CC1	-5%	-1%	-1%	25%	-17%
CNc1ccccc(C(=O)/C=C/c2ccccc2OC)c1=O	-5%	4.5µM*	50µM*	-25%	?
O=C(O)c1ccccc1-c1ccccc1C(=O)Nc1cccc(Br)c1	8%	45µM*	-25%	-24%	-16%
O=S(=O)(c1ccccc1)N1CCN(Cc2cccc(Cl)c2)CC1	.	?	32µM*	-54%	8.9µM*
COc1ccc(CN=C2NN=C(c3ccccc3)CS2)cc1	.	35µM*	.	-5%	?
CN(Cc1ccco1)c1ncnc2ccc(-c3cccc(Cl)c3)cc12	4%	-24%[12.7 µM]	-19%	.	.
CCN(CC)S(=O)(=O)c1cc(-c2ccc(=O)n(C(C)C(=O)Nc3cccc(C#N)c3)n2)ccc1C (configuration not stated)	.	-7%[59 µM]	-19%	23%	-22%
SMILES	L3MBTL1 inh	G9a inh	BAZ2B inh	HP1b binding inh	JMJD2A Tudor inh
COc1ccc(CCNC(=O)COC(=O)C2CC2)cc1OC	-1%	.	.	28%	-5%
CC[C@H]1C(c2ccccc2)=NN(c2ccccc2)[C@@H]1CO	.	77%	.	.	.
C/C(=N\Nc1ccc(F)cc1F)c1ccccc1O	10%	14µM*	-7%	42%	-2%
O=C(Nc1nc2ccccc2n1CCOc1ccccc1)c1ccco1	-10%	64%[59 µM]	?	42%	-7%
CCOC(=O)c1ccc(N/C=C/C(=O)C(C)(C)C)cc1	9%	-20%	-20%	47%	-13%
Cc1ccc2nc(SCc3nc(-c4ccc(Cl)cc4)no3)[nH]c2c1	.	27%[59 µM]	-4%	75%	-7%
COCCCn1c(Cc2csc(Nc3ccccc3)n2)nnc1SCC(N)=O	-13%	6.3µM*	56µM*	-19%	?
c1ccc(N2CCN(c3nc4cc5c(cc4s3)OCO5)CC2)cc1	3%	?	2%	-22%	-10%[57.1 µM]
CC1CCCN(c2ccc(C(=O)NCc3ccco3)cc2[N+](=O)[O-])C1 (configuration not stated)	-23%	?	45µM*	?	56µM*
COc1ccc(N2C(=O)CSC23C(=O)Nc2ccccc23)cc1OC (configuration not stated)	0%	-4%	-4%	5%	-25%
O=C(O)c1ccc(N/N=C/c2ccc(-c3ccccc3)cc2)cc1	.	45µM*	.	-13%	-33%
O=C(CSc1nnc2c(n1)[nH]c1ccccc12)Nc1ccc(N2CCOCC2)cc1	57%	.	-31%	0%	32µM*
COCCN(C(=O)CSc1nnc(Nc2ccccc2F)s1)c1c(N)n(Cc2ccccc2)c(=O)[nH]c1=O	.	14µM*	-2%	3%	-16%[57.1 µM]
O=C(Cn1c(=O)n(-c2ccccc2)c(=O)c2c3c(sc21)CCC3)c1ccc(Br)cc1	.	-8%[59 µM]	-16%	-8%	-27%
O=C(Cc1ccccc1F)Nc1cc(Cl)ccc1N1CCCC1	.	45µM*	-18%	43%	-19%
O=S(=O)(c1ccc(Cl)cc1)N1CCC(N2CCCCCC2)CC1	.	2.5µM*	79µM*	?	2.5µM*
COc1cc(C(=O)N2CCNCC2)cc(OC)c1OC	5%	.	2%	54%	-7%
O=C(CSc1nnc(-c2ccco2)c(-c2ccco2)n1)c1ccccc1	-2%	7%	-1%	?	45µM*
Cc1cc(C)c(S(=O)(=O)c2ccccc2C)c(OCCN(C)C)n1	.	15%	-1%	0%	-10%
COc1ccc(-c2nsc(SCC(=O)NCC3CCCO3)n2)cc1 (configuration not stated)	1%	7.9µM*	-24%	22%	-15%
CC1SC(=S)N(c2ccc(N(C)C)cc2)C1=O (configuration not stated)	.	45µM*	?	4%	?
Cc1cccc(C(=O)Nc2ccc(N3CC=C(c4ccccc4C)CC3)c(C(=O)O)c2)c1	.	?	45µM*	-7%	?
COc1cccc(NC(=O)CN2C(=O)CC(c3ccco3)Sc3ccccc32)c1 (configuration not stated)	.	?	?	-9%	?

Screening results (PubChem BioAssay)
